Reference: PubChem BioAssay (NCI)
About 79,000 compounds went through this panel and 15% of them were active in at least one assay; those are over-represented in the sample as a whole. Activity calls are given as the source filed them. Rule as the data show it: active = growth inhibition above about 70%; inactive = the rest.

Legend:
[1] = NCI Yeast Anticancer Drug Screen. Data for the rad50 strain (AID 155);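 also: 0% = growth of vehicle-only cultures of the same strain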; details: S. cerevisiae rad50 strain growth inhibition, active compounds read high
In short: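 A DNA repair-deficient yeast mutant serves as the test organism; compound-induced growth inhibition is calculated against vehicle-treated cells.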

[2] = NCI Yeast Anticancer Drug Screen. Data for the mec2-1 strain (AID 157); details: S. cerevisiae mec2-1 strain, active compounds read high
In short: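 Growth inhibition is read against vehicle-treated controls after compound exposure of the mec2-1 yeast strain, which is defective in DNA damage repair or cell cycle control.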

[3] = NCI Yeast Anticancer Drug Screen. Data for the sgs1 mgt1 strain (AID 161);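 also: 0% = growth of cultures given vehicle only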; details: S. cerevisiae sgs1 mgt1 strain, active compounds read high
In short: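 Percent growth inhibition was derived by comparing compound-exposed mutant yeast with vehicle-exposed cultures. The strain carries alterations in DNA damage repair.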

[4] = NCI Yeast Anticancer Drug Screen. Data for the cln2 rad14 strain (AID 165);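 also: 0% = growth equal to vehicle treated cultures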; details: S. cerevisiae cln2 rad14 strain, active compounds read high
In short: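 Growth inhibition, relative to vehicle-treated controls, is the read-out. The test organism is a yeast strain with defined genetic alterations, cln2 rad14.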

[5] = NCI Yeast Anticancer Drug Screen. Data for the bub3 strain (AID 167); details: S. cerevisiae bub3 mutant strain, active compounds read high
In short: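 Inhibition values come from growth of compound-treated mutant yeast normalised to vehicle-treated controls.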

[6] = NCI Yeast Anticancer Drug Screen. Data for the mlh1 rad18 strain (AID 175); details: S. cerevisiae mlh1 rad18 strain growth inhibition, active compounds read high
In short: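 Cells of a genetically altered yeast strain, deficient in DNA damage repair, were treated with compound. Their growth was then compared with that of vehicle-treated cultures to give inhibition.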

[7] = at 5.0 µM (retest, dose inferred, filed as 0.5)
[8] = at 50.0 µM (retest, dose inferred, filed as 5.0)

Measured: growth inhibition

S=c1sc(-c2ccccc2)c[se]1
inactive: [1]; [7] -1% | [1]; [8] 42% | [1]; at 50.0 µM 67% | [2]; [7] 2% | [2]; [8] 28% | [2]; at 50.0 µM 21.6% | [3]; [7] -2% | [3]; [8] 34% | [3]; at 50.0 µM 46.4% | [4]; [7] -1% | [4]; [8] 13% | [5]; [7] -1% | [5]; [8] 17% | [5]; at 50.0 µM 35.1% | [6]; [7] -5% | [6]; [8] 41% | [6]; at 50.0 µM 32.9%
active: [4]; at 50.0 µM 88.5%

CCOP(=S)(OCC)SCc1c(C)c(C)c(CSP(=S)(OCC)OCC)c(C)c1C
inactive: [1]; [7] 1% | [1]; [8] -11% | [1]; at 50.0 µM -4.3% | [2]; [7] -4% | [2]; [8] -2% | [2]; at 50.0 µM -3.75% | [3]; [7] -8% | [3]; [8] 2% | [3]; at 50.0 µM -12.2% | [4]; [7] 1% | [4]; [8] -10% | [4]; at 50.0 µM 45% | [5]; [7] -4% | [5]; [8] -4% | [5]; at 50.0 µM -0.65% | [6]; [7] 2% | [6]; [8] -5% | [6]; at 50.0 µM 8.8%

CC1(OO)CCC2CC1C2(C)C (configuration not stated)
inactive: [1]; [7] 9% | [2]; [7] 6% | [3]; [7] -2% | [3]; [8] 68% | [4]; [7] 4% | [4]; [8] 65% | [5]; [7] -1% | [6]; [7] 13%
active: [1]; [8] 77% | [1]; at 50.0 µM 90.2% | [2]; [8] 99% | [2]; at 50.0 µM 99.6% | [3]; at 50.0 µM 99.4% | [4]; at 50.0 µM 82.7% | [5]; [8] 95% | [5]; at 50.0 µM 99.5% | [6]; [8] 94% | [6]; at 50.0 µM 98.2%

CC(=O)Nc1c2sscc-2n(C)c1=O
active: [1]; [7] 98% | [1]; [8] 99% | [1]; at 50.0 µM 93.2% | [2]; [7] 99% | [2]; [8] 100% | [2]; at 50.0 µM 94.9% | [3]; [7] 99% | [3]; [8] 99% | [3]; at 50.0 µM 94.6% | [4]; [7] 98% | [4]; [8] 99% | [4]; at 50.0 µM 93.2% | [5]; [7] 97% | [5]; [8] 99% | [5]; at 50.0 µM 94% | [6]; [7] 99% | [6]; [8] 99% | [6]; at 50.0 µM 92.7%

O=C(O)CN1CCN(CC(=O)O)CC(=O)[O][Hg][O]C(=O)C1
active: [1]; [7] 100% | [1]; [8] 99% | [1]; at 50.0 µM 99.3% | [2]; [7] 100% | [2]; [8] 100% | [2]; at 50.0 µM 99.4% | [3]; [7] 99% | [3]; [8] 99% | [3]; at 50.0 µM 99.5% | [4]; [7] 99% | [4]; [8] 99% | [4]; at 50.0 µM 98.3% | [5]; [7] 100% | [5]; [8] 100% | [5]; at 50.0 µM 99.3% | [6]; [7] 99% | [6]; [8] 99% | [6]; at 50.0 µM 99.2%

C1CCC(NCC2CCCO2)CC1 (configuration not stated)
inactive: [1]; [7] -12% | [1]; [8] 1% | [2]; [7] -10% | [2]; [8] -21% | [3]; [7] -1% | [3]; [8] -9% | [4]; [7] 25% | [4]; [8] 30% | [5]; [7] -2% | [5]; [8] 17% | [6]; [7] -4% | [6]; [8] -31% | [6]; at 50.0 µM 58.3%
active: [1]; at 50.0 µM 77.5% | [2]; at 50.0 µM 71% | [3]; at 50.0 µM 79.5% | [4]; at 50.0 µM 76.3% | [5]; at 50.0 µM 77.8%

CCC(=O)C(CCN1CCC(N2C(=O)C(CCC#N)c3ccccc32)CC1)(c1ccccc1)c1ccccc1 (configuration not stated)
inactive: [1]; [7] -3% | [1]; [8] -3% | [1]; at 50.0 µM -7.55% | [2]; [7] -6% | [2]; [8] -6% | [2]; at 50.0 µM -23.4% | [3]; [7] 8% | [3]; [8] -3% | [3]; at 50.0 µM 10.8% | [4]; [7] -2% | [4]; [8] 14% | [4]; at 50.0 µM 3.15% | [5]; [7] -1% | [5]; [8] -17% | [5]; at 50.0 µM 10.2% | [6]; [7] -23% | [6]; [8] 1% | [6]; at 50.0 µM 32.2%

O=[N+]([O-])/C=C/c1cccc(F)c1
active: [1]; [8] 99% | [1]; at 50.0 µM 99.5% | [2]; [8] 99% | [2]; at 50.0 µM 99.7% | [3]; [8] 99% | [3]; at 50.0 µM 99.6% | [4]; [8] 99% | [4]; at 50.0 µM 99.3% | [5]; [8] 98% | [5]; at 50.0 µM 99.5% | [6]; [8] 99% | [6]; at 50.0 µM 99.4%
inactive: [1]; [7] 40% | [2]; [7] 30% | [3]; [7] 29% | [4]; [7] 10% | [5]; [7] 18% | [6]; [7] 59%

COC(=O)C1c2c(C)cc3n2C(C=CC3)C1C(=O)OC (configuration not stated)
inactive: [1]; [7] 7% | [1]; [8] 69% | [1]; at 50.0 µM 13.2% | [2]; [7] 36% | [2]; at 50.0 µM 19.1% | [3]; [7] -6% | [3]; [8] 24% | [3]; at 50.0 µM 4.95% | [4]; [7] 67% | [4]; at 50.0 µM 26.6% | [5]; [7] 64% | [5]; at 50.0 µM -10.2% | [6]; [7] -9% | [6]; [8] 54% | [6]; at 50.0 µM -3.5%
active: [2]; [8] 96% | [4]; [8] 78% | [5]; [8] 92%
